# aDG glyco up: activators of alpha-DG glycosylation, primary screen, uHTS, Pro5-aDG cells, AlphaScreen; alpha-DG glycosylation AlphaScreen (IIH6); 0% Pro5, 100% B10-LARGE cell signal; activation, % at 10 µM; actives 0.22% (n = 360,000); AID 624168, 2012;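 active = activation of at least 8% versus controls, or a plate z-score of at least 8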;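 note: Pro5 are CHO cells carrying HIG-tagged alpha-DG that lacks glycosylation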
# H9c2 protect: cardioprotection against H2O2-induced cell death, primary screen, uHTS, H9c2 cells, ATPLite luminescence | protection from H2O2 cell death, % at 20 µM | AID 588492, 2011 | actives 0.63% (n = 360,000) | H9c2 cardiomyocytes, H2O2 injury protection, 2 h;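 active = compounds giving at least 50% protection of heart cells from peroxide-induced death in the single-dose screen, raw or plate-pattern-corrected value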;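 note: 0% = DMSO wells with peroxide and 100% = DMSO wells without peroxide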
# Vif inh: HIV Vif self-association inhibitors, primary screen, imaging, HEK293T, single point; HEK293T cells, Vif self-association by quenched fluorescence, 24 h; inhibition, % at 7.49 µM; actives 0.35% (n = 340,000); AID 602346, 2012; in the data active = inhibition above about 50%, passing the limit was not always enough
# N-glyco inh: increase of ERlucT glycosylation luciferase signal, primary screen, N-linked glycosylation inhibitor project, D54 ERlucT cells, luminescence, set 2; AID 588692, 2011; reporter increase, % at 12.5 µM; actives 0.23% (n = 360,000); D54 ERlucT glycosylation luciferase reporter, 24 h; percent of 100 nM tunicamycin response;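 active = mean luciferase reporter signal, scaled so untreated is 0 and the glycosylation-blocking control 100, at or above a set limit in every replicate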;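 note: luciferase carries N-glycosylation sites so blocking glycosylation raises the light; 0% = median of neutral control wells and 100% = median of 100 nM tunicamycin wells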
# ARNT-TACC3 inh: disruptors of ARNT/TACC3 protein interaction, primary screen, biochemical, AlphaScreen, single concentration; Transforming acidic coiled-coil-containing protein 3 (Homo sapiens), Q9Y6A5; AlphaScreen His-ARNT PAS-B/GST-TACC3 binding, luminescence; TACC3 fragment carries E629A point mutation; inhibition, % at 9.99 µM; actives 0.66% (n = 390,000);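 active = mean inhibition of replicates at least 50% and at least half of replicates each reaching 50%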;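 note: 0% = complete ARNT plus TACC3 wells and 100% = ARNT alone without TACC3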
# * marks the source's active call; other numbers are inactive results; · = no result given; ! = a repeat was not active. An excerpt weighted towards active compounds, which were near 1.7% of everything screened.
SMILES,aDG glyco up,H9c2 protect,Vif inh,N-glyco inh,ARNT-TACC3 inh
S=C(NN=Cc1ccccn1)N(Cc1ccccn1)Cc1ccccn1,3,32,24,-11,59*
C=C[C@@]1(C)CC(=O)[C@]2(O)[C@@]3(C)[C@@H](O)CCC(C)(C)[C@@H]3[C@H](O)[C@H](OC(C)=O)[C@@]2(C)O1,0,71*,75*,15,-4
CCOc1ccc(NC(=O)CSc2nnc(-c3ccccn3)n2N)cc1,0,5,1,0,20
CC/C(C)=N\N=C\c1c(O)n(CC)c2cc(C3=NNC(=O)CC3)ccc12,0,61*,5,3,4
CS(=O)(=O)N(Cc1ccc(C(=O)NCCSc2ccccn2)cc1)c1ccccc1,0,62*,6,-4,-31
C[C@@H]1CN([C@H](C)CO)C(=O)c2cc(N(C)C)ccc2O[C@@H]1CN(C)C(=O)Nc1ccccc1,·,·,·,·,0
O=C(Oc1ccc(Cl)c2cccnc12)N1CCOCC1,0,2,1,0,4
CC1(C)CC(NC(=O)c2cccc(S(=O)(=O)N(Cc3ccccc3)c3ccccc3)c2)CC(C)(C)N1,6.8*,-18,-15,-6,5
Cc1nc(NCc2ccc(S(N)(=O)=O)cc2)c2c(C)c(C)sc2n1,0,-6,-1,-1,-1
Cc1[nH]c2ccccc2c1C(=O)CSc1nc2ccccc2[nH]1,0,66*,7,6,9
C[C@@H]1CN([C@H](C)CO)C(=O)c2cc(NC(=O)Cc3cn(C)c4ccccc34)ccc2O[C@@H]1CN(C)Cc1ccc(Cl)c(Cl)c1,·,·,·,·,0
Cc1ccc(OCC(O)Cn2c(NCCc3ccccc3)nc3c2c(=O)[nH]c(=O)n3C)cc1 (stereo not given),0,1,-2,0,0
COc1cc(-c2nnc(SCC3(c4ccc(Br)cc4)OCCO3)o2)cc(OC)c1OC,0,2,-2,49*,-4
CC(C)Cn1c(N)c(C(=O)COC(=O)CCc2nc3ccccc3c(=O)[nH]2)c(=O)n(C)c1=O,0,54*,9,0,·
CCOc1ccc2ccccc2c1C(=O)N[C@@H]1C(=O)N2[C@@H]1SC(C)(C)[C@@H]2C(=O)O,0,78*!,-4,-2,1
CC(=O)Oc1c(Br)cc(N(C(C)=O)S(=O)(=O)c2ccccc2)c2ccccc12,3.0*,-17,-10,11,23
O=C(N[C@@H]1CC[C@@H](CCNS(=O)(=O)c2cccc(Cl)c2)O[C@@H]1CO)c1ccccc1,·,·,·,·,-1
CCCCc1cc(=O)oc2cc(OCC(=O)N3CCOCC3)ccc12,0,0,1,-1,0
CCOC(=O)c1cc2c(=Cc3ccc(N(C)C)cc3)c3ccccc3n2[n+]1C,0,-20,-11,40*,·
Cc1nc2ccccc2c2c(N)c3ccccc3n12,0,66*,1,6,38
CCN1[C@H](C(=O)NC2CCCCC2)[C@@H](CO)[C@@H]2Cn3c(ccc(-c4cccnc4)c3=O)[C@@H]21,·,·,·,·,-15
Cc1nc(N/N=C/c2ccc(O)cc2O)cc(N2CCOCC2)n1,0,37,-3,-9,65*
O=C(c1ccccc1)c1c[nH]c2ccccc12,0,0,-5,1,2
COc1ccc(S(=O)(=O)Nc2ccc3c(c2)C(=O)N([C@H](C)CO)C[C@H](C)[C@H](CN(C)S(=O)(=O)c2cn(C)cn2)O3)cc1,·,·,·,·,5
C[C@@H]1CN([C@@H](C)CO)C(=O)Cc2cc(NS(=O)(=O)c3cccs3)ccc2O[C@H]1CN(C)C(=O)Nc1ccc(C(F)(F)F)cc1,·,·,·,·,-18
SMILES,aDG glyco up,H9c2 protect,Vif inh,N-glyco inh,ARNT-TACC3 inh
CN1C(=O)c2cc(NC(=O)C3CCCCC3)ccc2OC[C@H]2O[C@@H](CC(=O)NCCc3ccncc3)CC[C@@H]21,·,·,·,·,-6
Cc1csc(NC(=O)c2cccn2C)n1,0,-2,-9,-5,2
CCCN(C)C[C@H]1Oc2cc(C#Cc3cccnc3)ccc2S(=O)(=O)N([C@H](C)CO)C[C@H]1C,·,·,·,·,-6
O=C(CN1C(=O)NC2NC(=O)NC21)N/N=C/c1ccccc1O (stereo not given),0,3,-1,0,66*
O=C(Nc1cccc(N=Cc2cc(Br)cc(Br)c2O)c1)c1ccco1,0,51*,-4,0,-1
Oc1ccccc1C=NCCN1CCN(CCN=Cc2ccccc2O)C1c1ccccc1O (stereo not given),0,14,-4,-3,71*
O=C(CCc1nc2ccccc2c(=O)[nH]1)NCCN1C(=O)S/C(=C\c2ccccc2Cl)C1=O,0,40,-5,2,4
O=C(C[C@@H]1CC[C@H]2[C@@H](COC[C@H](O)CN2Cc2cccc(F)c2)O1)NCc1ccncc1,·,·,·,·,-1
O=C(CCc1nc2ccccc2c(=O)[nH]1)OCC(=O)N1CCc2ccccc21,0,57*,2,-2,-5
C[C@H]1CCCCO[C@@H](CN(C)CC2CCCCC2)[C@@H](C)CN([C@@H](C)CO)C(=O)c2cc(NS(=O)(=O)c3cn(C)cn3)ccc2O1,·,·,·,·,-4
C[N+](C)(C)CCN1C(=O)CSC1=O,0,-5,55*,1,1
O=C(NCCCO)c1ccc2nc(-c3ccco3)c(-c3ccco3)nc2c1,1,7,-12,-1,47*
Cc1ccc(NC(=O)C(C)OC(=O)Cn2[nH]c(=O)c3ccccc3c2=O)cc1 (stereo not given),1,17,13,-1,3
O=C(Nc1cc(=O)c2ccccc2o1)N1CCCCC1,0,104*,-4,1,·
COc1ccc(CCNC(=O)c2cc3c(=O)n4ccccc4nc3n(CCCN3CCOCC3)c2=N)cc1,1,24,9,0,4
O=C(Nc1cc(S(=O)(=O)N2CCOCC2)ccc1N1CCOCC1)c1ccc([N+](=O)[O-])s1,3,3,·,-2,·
O=C(C[C@@H]1CC[C@@H](NC(=O)Cc2cccnc2)[C@H](CO)O1)Nc1ccc(-c2ccccc2)cc1,·,·,·,·,-1
O=C(NCc1cccc(F)c1)[C@H]1[C@H](CO)[C@H]2Cn3c(ccc(-c4cccnc4)c3=O)[C@@H]1N2CC1CC1,·,·,·,·,-1
C/C=C/c1ccc2c(c1)O[C@H](CN(C)Cc1ccc(C(=O)O)cc1)[C@H](C)CN([C@H](C)CO)S2(=O)=O,·,·,·,·,-2
COc1ccc2[nH]c(=O)c(CN(Cc3nnnn3Cc3ccccc3)CC3CCCO3)cc2c1 (stereo not given),0,67*,-6,2,4
O=C(Nc1cccnc1)c1ccc(COc2cc(Cl)ccc2Cl)o1,0,-23,-17,0,·
COC(=O)c1[nH]c2ccccc2c1NC(=O)CNC1CCCCC1,0,86*,-2,-4,8
COc1ccccc1N1CCN(C(=O)CCCCCn2c(=S)[nH]c3cc4c(cc3c2=O)OCO4)CC1,0,0,64*,-4,·
